Screens from PubChem.
Rab9 prom act: activators of Rab9 promoter | Huh7 Rab9 promoter-luciferase reporter, luminescence, 24 h | Potency, µM (doses to about 9.22 µM), inactives show top-dose activation, negative = inhibition, actives largely listed as activators | 320,000 tested, 2.8% active | AID 485297; further: % of control where 0% means no effect; nearly all actives have a fitted effect of over 60% in size
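Using Huh7 cells stably transfected with Rab9 promoter–luciferase, compounds were incubated 24 h at 37 °C, 5% CO2; luciferase luminescence was read 10 min after reagent addition.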
KinaseGlo FLuc: Kinase-Glo luciferase inhibition (counter-screen); Q27757; Kinase-Glo luciferase, ATP luminescence, 8 min; Potency, µM (top dose mostly 38.3 µM), for the others: at the highest dose activity change, negative = inhibition, usual class: inhibitors; 200,000 tested, 0.28% active; AID 1379; further: on the % scale 0 is the no-effect control and ±100 the full control effect; nearly all actives have a fitted effect of over 60% in size
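Kinase-Glo luciferase light output from ATP and luciferin was measured with 10 uM ATP, within the enzyme's linear range. Buffer: 50 mM imidazole pH 7.2, 50 mM KCl, 7 mM MgCl2, 0.01% Tween 20, 0.05% BSA; luminescence read after 8 min at ambient temperature.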
FLuc modulator: firefly luciferase modulation, counter-screen for miR-21 project. purified FLuc, Km substrates, luminescence inhibition. Potency, µM (highest dose often 57.5 µM), inactives show at the top dose activity change, negative = inhibition, hits mostly inhibitors. AID 588342. 360,000 tested, 6.9% active. P08659;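 further: plate controls were vehicle for no effect and reference inhibitor for full effect; nearly all actives have a fitted effect of over 55% in size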
Target sequence (P08659 whole entry, looked up): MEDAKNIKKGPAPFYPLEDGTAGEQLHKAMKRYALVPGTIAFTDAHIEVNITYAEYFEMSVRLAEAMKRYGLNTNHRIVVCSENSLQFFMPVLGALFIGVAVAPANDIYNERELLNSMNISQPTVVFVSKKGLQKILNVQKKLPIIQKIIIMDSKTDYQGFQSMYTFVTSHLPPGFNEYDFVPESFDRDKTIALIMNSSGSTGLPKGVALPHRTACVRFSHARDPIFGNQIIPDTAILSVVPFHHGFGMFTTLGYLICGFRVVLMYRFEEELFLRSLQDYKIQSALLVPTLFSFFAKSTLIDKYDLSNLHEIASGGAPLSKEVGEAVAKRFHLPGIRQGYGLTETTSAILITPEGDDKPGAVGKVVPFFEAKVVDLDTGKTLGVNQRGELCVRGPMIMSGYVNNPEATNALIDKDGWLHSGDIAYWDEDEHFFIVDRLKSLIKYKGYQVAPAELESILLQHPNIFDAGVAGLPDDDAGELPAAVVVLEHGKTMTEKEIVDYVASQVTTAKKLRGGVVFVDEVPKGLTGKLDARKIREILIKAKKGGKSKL
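Purified P. pyralis luciferase, 10 nM final, with Km-level 10 uM D-luciferin and 10 uM ATP in 50 mM Tris acetate pH 7.5, 10 mM Mg acetate, 0.01% Tween-20, 0.05% BSA; 6-point qHTS titration about 60 µM downward; luminescence read.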
SMN2 splice enh: SMN2 splice variant enhancement | HEK293 SMN2-luciferase splicing reporter, luminescence, 30-36 h | Potency, µM (top dose mostly 46.1 µM), without a hit: top-dose activity change, positive = activation, actives largely listed as activators | 210,000 tested, 2.8% active; further: % of control where 0% means no effect; nearly all actives have a fitted effect of over 55% in size
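HEK293 cells carry an SMN2 minigene-luciferase reporter in which exon 7 inclusion puts luciferase in frame. Cells were seeded at 2000 cells/well, attached for 10-12 hours, then exposed to compounds for 30-36 hours at 37C before ONE-Glo luminescence.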
NPC1 promoter act: activators of NPC1 promoter; Potency, µM (titrated, usually from 9.22 µM), inactives show at the highest dose activation, usual class: activators; 320,000 tested, 2.4% active; Huh7 NPC1 promoter luciferase reporter, 24 h; AID 485313; further: % of control where 0% means no effect; nearly all actives have a fitted effect of over 60% in size
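Readout is luciferase luminescence, reflecting NPC1 promoter activation in stably transfected Huh7 cells after 24 h compound exposure at 37 °C in reduced-serum medium with 10% FBS.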
ELG1 genotox: induces genotoxicity in HEK293T cells with luciferase-tagged ELG1; HEK293T ELG1-luciferase reporter, luminescence, 16 h; AID 504466; 330,000 tested, 1.3% active; Potency, µM (top dose mostly 46 µM), inactives show at the top dose activity change, positive = activation, actives largely listed as activators; further: % of control where 0% means no effect; nearly all actives have a fitted effect of over 60% in size
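HEK293T cells expressing luciferase-tagged ELG1 were treated with compound or DMSO for 16 hr at 37°C. Luciferase activity was then read after 30 min with ONE-Glo at room temperature; rising signal flags genetic stress.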
Starred values were filed as active, the others as inactive; [ ] = another dose, or the depositor's remark. Most compounds without a hit are left out; they make up all but 7.3% or so of the library. The call rests on the fitted dose curve; in most records, active means well fitted curve in the direction sought with a large enough effect; inconclusive means small, poorly fitted or top-dose-only effect, or another doubt; inactive means no such curve, though single readings can be large; an effect the other way counts as inactive or inconclusive. Potency means the concentration at half of the fitted maximal effect.

`CC(C)OCCCNC(=O)c1cc2c(-c3ccc(Cl)cc3)nn(C)c2s1` gave FLuc modulator -10% and SMN2 splice enh -3%.
Cc1nc(-c2ccccc2)nc2[nH]ccc(=O)c12 was read as Rab9 prom act inconclusive, KinaseGlo FLuc 13%, FLuc modulator 12µM*, SMN2 splice enh inconclusive, NPC1 promoter act 30% and ELG1 genotox inconclusive.
Cc1cccc(-c2cc(N)n(-c3ccccc3)n2)c1 was read as Rab9 prom act 0.79µM*, KinaseGlo FLuc -24%, FLuc modulator 4.3µM*, SMN2 splice enh 11µM*, NPC1 promoter act 1.3µM* and ELG1 genotox inconclusive.
Screening CC(=O)N1N=C(c2ccc(C)cc2)OC1c1ccc(C(C)C)cc1 (stereo unspecified) returned Rab9 prom act 2.5µM*, KinaseGlo FLuc -7%, FLuc modulator 3µM*, SMN2 splice enh inconclusive, NPC1 promoter act 2.5µM* and ELG1 genotox inconclusive.
For COc1cc(C(=O)O/N=C(\N)c2cccc([N+](=O)[O-])c2)cc(OC)c1OC the results were Rab9 prom act 8%, FLuc modulator -2%, NPC1 promoter act -3% and ELG1 genotox 7%.
C=CCn1c(COc2ccccc2)nnc1SCC(=O)N/N=C/c1cc(Cl)ccc1O was read as KinaseGlo FLuc 1%, FLuc modulator 0% and SMN2 splice enh 10%.
Screening Cc1ccc(C)c(NC(=S)NNC(=O)c2csc3c2CCCC3)c1 returned Rab9 prom act 3%, KinaseGlo FLuc -5%, FLuc modulator -3%, SMN2 splice enh -11%, NPC1 promoter act 1% and ELG1 genotox -2%.
`BrCCOCCOc1ccc2ccccc2c1` gave Rab9 prom act inconclusive, KinaseGlo FLuc 0%, FLuc modulator 15µM*, SMN2 splice enh inconclusive, NPC1 promoter act inconclusive and ELG1 genotox inconclusive.
For COc1ccc(OC)c(NC(=O)c2oc3c(c2C)-c2nn(Cc4ccc(Cl)cc4)cc2CC3)c1 the results were FLuc modulator 4%.
O=C(Nc1ccc(-c2cnco2)cc1)c1ccccc1 was read as Rab9 prom act 2.5µM*, FLuc modulator inconclusive, NPC1 promoter act 3.2µM* and ELG1 genotox inconclusive.
CCOc1ccc(NC(=S)N2CCCC2)cc1 was read as Rab9 prom act 1%, FLuc modulator -1%, NPC1 promoter act -3% and ELG1 genotox 26%.
For COc1ccc(-c2cccc(NC(=O)COc3ccc(Cl)cc3)c2)nn1 the results were Rab9 prom act -3%, FLuc modulator 21µM*, NPC1 promoter act 3% and ELG1 genotox -5%.
For COc1ccc(-c2cc(C(=O)NC3CCCC3)c3ccccc3n2)cc1 the results were Rab9 prom act 6%, FLuc modulator 6.7µM*, NPC1 promoter act 14% and ELG1 genotox -3%.
`Cc1cc(C(=O)CN2C(=O)c3ccccc3C2=O)c(C)n1Cc1cccs1` gave Rab9 prom act 0.4µM*, KinaseGlo FLuc 0%, FLuc modulator 0.85µM*, SMN2 splice enh 14µM*, NPC1 promoter act 0.5µM* and ELG1 genotox inconclusive.
`c1ccc2c(c1)CCN(C1=Nc3cccc4cccc1c34)C2` gave Rab9 prom act 2.8µM*, KinaseGlo FLuc -10%, FLuc modulator 6.7µM*, SMN2 splice enh 16µM*, NPC1 promoter act 22% and ELG1 genotox 6%.
`CCN(CC)c1ccc(NC(=O)c2cccn2-c2nnc(N3CCCCC3)s2)c(C)c1` gave FLuc modulator -10%.
`COc1cccc(/C=C(\C#N)c2nc3ccccc3[nH]2)c1OCC(=O)O` gave Rab9 prom act -1%, FLuc modulator -26%, NPC1 promoter act -1% and ELG1 genotox 5%.
CCn1c(C(=O)N2CCC(C(=O)NCCc3ccc(OC)cc3OC)CC2)cc2sccc21 was read as FLuc modulator -13% and SMN2 splice enh 0%.
`COc1ccc(-c2cc(COc3ccccc3)on2)cc1` gave Rab9 prom act 4µM*, KinaseGlo FLuc 6%, FLuc modulator 11µM*, SMN2 splice enh inconclusive, NPC1 promoter act inconclusive and ELG1 genotox inconclusive.
For Cc1ccc(NC(=O)C(=O)NCC(c2cccnc2)N2CCN(C)CC2)cc1C (stereo unspecified) the results were FLuc modulator -9%.
COc1ccc(C(=O)NCC(c2ccc(N(C)C)cc2)N2CCc3ccccc32)cc1 (stereo unspecified) was read as FLuc modulator -2%.
`COC(=O)c1cc(Cl)c(NC(=O)/C=C/c2ccc(Cl)cc2Cl)cc1OC` gave Rab9 prom act 0%, KinaseGlo FLuc 0%, FLuc modulator -20%, SMN2 splice enh -7%, NPC1 promoter act 13% and ELG1 genotox inconclusive.
Screening Cc1c(C(=O)Nc2ccccc2[N+](=O)[O-])csc1-c1ccccc1 returned Rab9 prom act 2.8µM*, FLuc modulator 1.2µM*, NPC1 promoter act 3.2µM* and ELG1 genotox 4.6µM*.
`CCN(CC)c1ccc(NC(=O)C(C)C)cc1` gave Rab9 prom act 13%, KinaseGlo FLuc -5%, FLuc modulator -15%, SMN2 splice enh -13%, NPC1 promoter act 11% and ELG1 genotox 11%.
For O=C(Nc1ccc(F)cc1)c1cccc2ccccc12 the results were Rab9 prom act 3%, FLuc modulator inconclusive, NPC1 promoter act 20% and ELG1 genotox 7%.
For CC(=O)Nc1ccc(S(=O)(=O)N/N=C/c2ccc(C)s2)cc1 the results were Rab9 prom act inconclusive, KinaseGlo FLuc -3%, FLuc modulator 11µM*, SMN2 splice enh inconclusive, NPC1 promoter act 17% and ELG1 genotox inconclusive.
Cc1onc(-c2ccccc2Cl)c1C(=O)NCC1CCCO1 (stereo unspecified) was read as Rab9 prom act -6%, KinaseGlo FLuc -2%, FLuc modulator 0%, SMN2 splice enh 0%, NPC1 promoter act -4% and ELG1 genotox 1%.
COc1ccc(-c2nn(-c3ccccc3)cc2/C=N/O)cc1OC was read as Rab9 prom act 1%, FLuc modulator inconclusive, NPC1 promoter act 20% and ELG1 genotox -6%.
For COc1ccc(NC(=O)CSc2nc3c(oc4ccccc43)c(=O)n2-c2ccccc2)cc1OC the results were FLuc modulator 1% and SMN2 splice enh -4%.
CS(=O)(=O)c1cccc(C(=O)Nc2ccc3c(c2)OCCCO3)c1 was read as Rab9 prom act 3.5µM*, FLuc modulator 15µM*, NPC1 promoter act inconclusive and ELG1 genotox inconclusive.
Screening O=C(NCCn1ccc2ccccc21)c1ccc2c(c1)OCO2 returned Rab9 prom act 1.1µM*, KinaseGlo FLuc -3%, FLuc modulator 6.7µM*, SMN2 splice enh 8.9µM*, NPC1 promoter act 0.89µM* and ELG1 genotox 2.3µM*.
`Cc1cc(NC(=O)c2cc(-c3ccc(Br)cc3)on2)nn1Cc1ccc(Cl)cc1` gave FLuc modulator -5% and SMN2 splice enh -10%.
Screening Fc1cccc(Nc2ncnc3c2cnn3-c2ccccc2)c1 returned Rab9 prom act inconclusive, FLuc modulator 17µM*, NPC1 promoter act inconclusive and ELG1 genotox inconclusive.
Brc1ccsc1-c1csc(-c2ccncc2)n1 was read as Rab9 prom act 28%, FLuc modulator inconclusive, NPC1 promoter act 25% and ELG1 genotox inconclusive.
